Shown are actives, neighbours in structure and some others; about 12% of the full set was active somewhere.
PLK1 PBD inh: PLK1 (human) polo-box domain binding inhibition | Plk1 PBD binding of FITC phosphopeptide, fluorescence polarization | actives 2.8% (n = 360,000) | P53350 | Potency, µM, inactives show max response, negative = inhibition, most hits filed as inhibitors; further: series mostly up to about 57 µM; on the % scale 0 is the no-effect control and ±100 the full control effect; nearly all actives have a fitted effect of over 65% in size
Target sequence (P53350 whole entry, looked up, the tested form may be a part): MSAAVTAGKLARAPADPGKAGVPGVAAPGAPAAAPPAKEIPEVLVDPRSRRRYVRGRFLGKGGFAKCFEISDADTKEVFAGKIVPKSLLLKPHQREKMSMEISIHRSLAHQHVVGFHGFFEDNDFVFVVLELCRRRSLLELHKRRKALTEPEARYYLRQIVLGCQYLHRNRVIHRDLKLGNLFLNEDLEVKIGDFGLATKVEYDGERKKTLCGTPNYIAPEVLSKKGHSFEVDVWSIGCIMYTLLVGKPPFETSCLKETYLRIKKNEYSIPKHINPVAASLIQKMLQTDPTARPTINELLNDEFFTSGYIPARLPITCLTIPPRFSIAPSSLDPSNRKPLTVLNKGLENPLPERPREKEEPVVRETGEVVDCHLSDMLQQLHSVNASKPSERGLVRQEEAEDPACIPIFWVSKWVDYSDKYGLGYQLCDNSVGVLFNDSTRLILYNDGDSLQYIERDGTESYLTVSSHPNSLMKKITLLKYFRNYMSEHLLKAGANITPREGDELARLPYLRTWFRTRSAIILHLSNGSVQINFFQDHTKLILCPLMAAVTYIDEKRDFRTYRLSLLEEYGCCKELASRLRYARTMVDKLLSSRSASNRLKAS
G9a block: G9a (human) methyltransferase inhibition | actives 8.8% (n = 350,000) | Q96KQ7 | G9a H3K9 monomethylation, AlphaScreen, 2 h | Potency, µM (titrated, usually from 102 µM), inactives show at the highest dose activity, negative = inhibition, actives largely listed as inhibitors; further: on the % scale 0 is the no-effect control and ±100 the full control effect; nearly all actives have a fitted effect of over 75% in size
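Enzyme 20 nM + cpd, 15 min RT; add b-H3K9 pep 500 nM / SAM 20 uM; 2 h RT; anti-H3K9me1 Ab 0.5 ug/mL + SA donor / anti-rabbit acceptor beads 20 ug/mL each, 10 min; AlphaScreen read.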
HP1b binding inh: inhibitors of HP1-beta chromodomain binding to methylated histone tails. AlphaScreen HP1-beta / biotin-H3K9me3 peptide binding. actives 0.56% (n = 390,000). AID 540317. P83916. Potency, µM (highest dose often 114 µM), without a hit: top-dose activity change, negative = inhibition, most hits filed as inhibitors; further: nearly all actives have a fitted effect of over 70% in size
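HP1-beta protein (50 nM final) preincubated 30 min at room temperature with biotinylated H3(1-18)K9me3 peptide (50 nM) in PBS pH 7.4, 0.01% Tween-20, then compound added for 30 min. AlphaScreen streptavidin donor/nickel chelate acceptor beads (10 ug/mL final), 30 min dark, luminescence read.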
Sfp inh: Sfp phosphopantetheinyl transferase inhibition; actives 3.5% (n = 310,000); AID 1490; Potency, µM, for the others: largest response in the series, negative = inhibition, hits mostly inhibitors; Biochemical Sfp PPTase activity, qHTS;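 further: the enzyme is Sfp with the accession as filed and its product quenches rhodamine fluorescence; 0% = enzyme reaction without inhibitor and -100% = no enzyme wells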
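Sfp 15 nM + cpd, 15 min RT; start w/ rhodamine-CoA 5 uM, BHQ-2-YbbR 12.5 uM (final); 50 mM Hepes pH 7.6, 10 mM MgCl2, 0.01% NP-40, 0.01% BSA; read 525/598 nm at 0 and 30 min.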
JMJD2A Tudor: blocks the human JMJD2A Tudor domain. AID 504339. AlphaScreen JMJD2A-Tudor / H3K4me3 peptide binding. O75164. Potency, µM (series often up to 114 µM), without a hit: at the highest dose activity change, negative = inhibition, most hits filed as inhibitors. actives 4.4% (n = 390,000); further: on the % scale 0 is the no-effect control and ±100 the full control effect; nearly all actives have a fitted effect of over 50% in size
BAZ2B block: inhibitors of human BAZ2B bromodomain | AlphaScreen BAZ2B-H3K14Ac peptide displacement | Potency, µM (series often up to 114 µM), inactives show top-dose activity change, negative = inhibition, most hits filed as inhibitors | Q9UIF8 | actives 4.4% (n = 360,000); further: on the % scale 0 is the no-effect control and ±100 the full control effect; nearly all actives have a fitted effect of over 60% in size
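BAZ2B (50 nM) with biotin-H3(5-23)K14Ac peptide (50 nM) in PBS pH 7.4, 0.01% Tween-20, preformed 30 min, then compound 30 min at room temperature; top concentration 110uM. AlphaScreen streptavidin donor/nickel chelate acceptor beads (10 ug/mL final), 20 min dark, signal read.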
Numbers without * were called inactive; i = inactive; ? = inconclusive; nt = not tested or not shown; [ ] = dose if it differs, or a comment. The call rests on the fitted dose curve; in most records, active means well fitted curve in the direction sought with a large enough effect; inconclusive means small, poorly fitted or top-dose-only effect, or another doubt; inactive means no such curve, though single readings can be large; an effect the other way counts as inactive or inconclusive. Potency means the concentration at half of the fitted maximal effect.

SMILES	PLK1 PBD inh	G9a block	HP1b binding inh	Sfp inh	JMJD2A Tudor	BAZ2B block
COc1ccc(N2C(=O)C(CN3CCN(C)CC3)C2c2ccccc2)cc1 (stereo not given)	-11%	?	23%	17%	-24%	-11%
O=C(Oc1ccccc1)N1CCC2(CC1)CCN(c1ccccc1)CC2	nt	5%[12.7 µM]	nt	-1%	nt	nt
COc1ccccc1C(=O)n1nc(-c2ccccc2)nc1NCc1ccc(Cl)cc1	nt	5%[59 µM]	53%	nt	-5%	5%
CCN1CCCC1CNC(=S)Nc1ccc(C(C)=O)cc1 (stereo not given)	?	40µM*	16%	4%	-30%	-27%
Cc1cc(C)cc(N(CC(=O)Nc2ccc(C(F)(F)F)cc2)S(=O)(=O)c2c(C)[nH]c(=O)[nH]c2=O)c1	-24%	25µM*	6%[57 µM]	21%	-26%	-22%
O=C(N/N=C/c1cc(Cl)cc([N+](=O)[O-])c1O)NC12CC3CC(CC(C3)C1)C2	?	10µM*	?	-1%	50µM*	8.9µM*
COc1ccc(N2CCN(c3oc(-c4ccc(OC)c(OC)c4)nc3C#N)CC2)cc1	0%	-32%[2.33 µM]	7%	?	-8%	?
COc1ccc(CNC(=O)CN(C(=O)CCC(=O)Nc2ccccn2)c2cccc(C)c2C)cc1	0%	5%	-9%	20%	-13%	-19%
COC(=O)CCC(=O)OC1(C)C(=O)C2=CN(CC3CC3)C(c3ccc(OC)cc3)=CC2=C(Br)C1=O (stereo not given)	?	?	-12%	-6%	?	-38%
CCn1cnc2sc(C(=O)N(Cc3ccc(N(C)C)cc3)Cc3ccco3)c(C)c2c1=O	4%	16µM*	35µM*	?	50µM*	45µM*
Cc1ccc(NC2=NCC(=O)N2Cc2cccs2)cc1C	?	-50%	61%	6%	-8%	79µM*
O=C(O)CNC(=O)CC1S/C(=N/N=C2/NC(=O)CS2)NC1=O (stereo not given)	-35%	28µM*	2%	32µM*	22µM*	20µM*
COc1ccc(N2Cc3cccc(C(=O)Nc4ccc(Cl)cc4)c3C2=O)cc1	nt	-34%[59 µM]	10%	nt	-35%	?
CCCC/C=C/C(NC(=O)C(C)(C)C)c1ccccc1 (stereo not given)	nt	nt	nt	20%	nt	nt
COc1ccc(N2CCN(C(=O)CCC(=O)N3CCOc4ccc(Cl)cc43)CC2)cc1	-10%	?	-19%	1%	?	?
Cc1cc(C)c(S(=O)(=O)ON2C(=O)c3ccccc3C2=O)cc1C	5.3µM*	nt	?	20µM*	56µM*	?
O=C(Cc1ccc(-c2ccccc2)cc1)N1CCOCC1	-15%	-1%[12.7 µM]	9%	-4%	-20%	-2%
Cc1cc(C)cc(NC(=O)CN(c2ccc(F)cc2)S(C)(=O)=O)c1	11µM*	61%[12.7 µM]	?	-21%	-28%[11.4 µM]	22%
CCOC(=O)c1c(C)n(C)c2ccc(O)c(CN3CCN(C)CC3)c12	-5%	?	-4%	13%	-21%	nt
O=c1oc2ccccc2cc1-c1nnc(Nc2ccc(Cl)cc2Cl)s1	nt	10%[59 µM]	12%	nt	-24%	3%
O=C(NCCc1nc2ccccc2[nH]1)/C(=C/c1ccco1)NC(=O)c1ccc(Br)cc1	2%	71µM*	1%	?	-26%	-21%
CC(C)NC(=O)c1ccc(CSc2nc3ccncc3n2Cc2cccc(F)c2)cc1	nt	-29%[59 µM]	40%	nt	1%	0%
Cc1ccc(S(=O)(=O)N2CCN(C(=O)c3ccc(N4CCCCC4)c([N+](=O)[O-])c3)CC2)cc1	-5%	32µM*	-20%	13%	?	?
CCCCc1cn([C@@H](CCCCN)C(=O)N2CCNCC2)nn1	21µM*	-1%[12.7 µM]	35%	16%	56µM*	?
NS(=O)(=O)c1cc2c(cc1C(F)(F)F)N[C@H](Cc1ccccc1)NS2(=O)=O	nt	29%[21.5 µM]	nt	28%	nt	nt
SMILES	PLK1 PBD inh	G9a block	HP1b binding inh	Sfp inh	JMJD2A Tudor	BAZ2B block
COC(=O)c1ccc(CNC(=O)C2CCC(=O)N(CCCc3ccccc3)C2)cc1 (stereo not given)	3.4µM*	-10%[0.501 µM]	7%	14%	?	-1%
Cc1ccc(NC(=O)c2noc3c2CCC3)cc1C	?	?	50µM*	7%	40µM*	45µM*
O=Cc1cn(-c2ccccc2)nc1-c1ccc(F)cc1	0%	30%	56%	0%	-12%	7%
S=C(NCCCn1ccnc1)Nc1cccc(Cl)c1	-16%	79µM*	42%	4%	-12%	45µM*
Cc1cc(C(=O)CSc2nnc(CCC(N)=O)n2C)c(C)n1C1CC1	-8%	50µM*	9%	nt	-19%	-7%
COc1cccc(-c2nc(NC(C)C)c3ccccc3n2)c1O	-10%	?	-22%	-3%	50µM*	?
CCn1c2c(c3cc(C(=O)O)ccc31)CCCC2=O	30µM*	-9%[12.7 µM]	-11%	19%	-20%[11.4 µM]	-18%
COC(=O)[C@@]1(Cc2ccc(OC)cc2)[C@H]2c3cc(C(=O)N(C)C)n(CCc4c[nH]c5ccc(O)cc45)c3C[C@H]2CN1C(=O)c1ccccc1	nt	nt	nt	12%	nt	nt
Fc1cc(F)c(F)c(SCCc2ccncc2)c1F	?	?	?	?	28µM*	-19%
Cc1cccc2cc3c(N)c(C(=O)Nc4ccc(N5CCOCC5)cc4)sc3nc12	-4%	?	-6%	?	-34%	-36%
Cc1cc(OCC(=O)N2CCOCC2)ccc1NC(=O)c1ccccc1C	-3%	38%	24%	16%	1%	6%
CCCCN(CCCNC(=O)C1CCN(S(=O)(=O)CC)CC1)c1ccccc1	-6%	7.1µM*	-9%	0%	-30%	-26%
O=C(O)CC(C(=O)OCCOc1ccccc1)N1CCOCC1 (stereo not given)	1%	79µM*	12%	4%	?	-19%
Nc1c(-c2nc(-c3cccs3)no2)nnn1-c1ccc(Cl)cc1	nt	4%[59 µM]	25%	nt	8%	-3%
CC1CN(S(=O)(=O)c2cccc(C(=O)OC(C)C(=O)NC3CCCCC3C)c2)CC(C)O1 (stereo not given)	-11%	nt	12%	6%	-13%	-5%
COc1ccc(C2C(=O)N(C3CCC(C)CC3)CC(=O)N2C2CCCC2)cc1OC (stereo not given)	nt	9%[59 µM]	48%	nt	-3%	-2%
O=C(COC(=O)CCC(=O)c1ccc(F)cc1)Nc1ccc(N2CCOCC2)cc1	-1%	50µM*	30%	8%	-12%	-7%
COc1ccc(/C=C/C(=O)c2ccncc2)c2ccccc12	6%	?	38%	?	56µM*	-38%

Compound activity from PubChem BioAssay.
